Reference: PubChem BioAssay AID2517 (National Center for Advancing Translational Sciences (NCATS), 2010)
Where “and” joins values, the source holds several entries; their conditions need not be identical. Equal entries are not always repeated. Screen size: about 350,000 compounds; about 1,200 (0.34%) were called active. A call without a number means that no potency is given here. Roughly 3% stayed inconclusive and do not appear here. The call rests on the fitted dose curve; in most records, active means well fitted inhibition curve with a large enough effect; inconclusive means small, poorly fitted or top-dose-only effect; inactive means no such curve, though single readings can be large or run the other way. Many of the other results were omitted from the sample, so actives are more common in it than they were. The source holds several records for some structures; these can differ, active in one and inactive in another.

These molecules were tested against DNA repair nuclease/redox regulator APEX1 (Homo sapiens) (UniProt P27695) (assay: qHTS Assay for Inhibitors of the Human Apurinic/apyrimidinic Endonuclease 1 (APE1)). Conditions: recombinant APE1, TAMRA/BHQ-2 abasic DNA cleavage fluorescence; series mostly up to 65.8 µM.
DNA repair nuclease/redox regulator APEX1 (Homo sapiens), sequence (P27695 whole entry, looked up): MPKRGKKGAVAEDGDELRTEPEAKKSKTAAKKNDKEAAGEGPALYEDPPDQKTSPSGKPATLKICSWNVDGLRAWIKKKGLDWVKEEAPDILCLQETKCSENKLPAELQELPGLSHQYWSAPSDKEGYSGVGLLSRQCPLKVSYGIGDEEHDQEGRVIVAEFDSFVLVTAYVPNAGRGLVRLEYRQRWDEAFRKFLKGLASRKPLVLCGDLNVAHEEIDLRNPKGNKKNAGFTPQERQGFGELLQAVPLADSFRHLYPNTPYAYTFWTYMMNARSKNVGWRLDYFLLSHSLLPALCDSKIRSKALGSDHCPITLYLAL
Text: The apurinic/apyrimidinic endonuclease APE1 is the primary mammalian enzyme responsible for the removal of abasic (or AP) sites in DNA and functions centrally in the base excision DNA repair (BER) pathway. […] Thus, targeting APE1 could improve the efficacy of current treatment paradigms by promoting selective sensitization or protection of diseased and normal cells, respectively.
Inhibition of APE1 activity was screened by utilizing double-stranded short substrate containing tetrahydrofuran (THF) abasic site labeled with rhodamine-type fluorophore (TAMRA) at the 5'-end and with non-fluorescent Black Hole Quencher-2 (BHQ-2) at the opposing 3'-end. An increase in the fluorescence intensity due to incision of the abasic site by APE1 was used to measure the enzyme activity.
NIH Chemical Genomics Center [NCGC]
NIH Molecular Libraries Probe Centers Network [MLPCN]
Assay Provider: David M. Wilson, III, National Institute on Aging, NIH
Three uL of enzyme solution (0.75 nM APE1 final concentration) was dispensed to 1536-well Greiner black solid bottom plates. […] The plates were incubated for 15 min at room temperature, and then 1 uL of substrate solution (50 nM final concentration of TAMRA/BHQ-2) was added to start the reaction. The plates were immediately transferred into ViewLux High-throughput CCD imager (Perkin-Elmer) in order to measure the reaction progress in kinetic mode (three reads every 60 seconds) using 525 nm excitation and 598 nm emission fluorescence protocol. The fluorescence intensity difference between the third and the first time points was used to compute reaction progress. Results were normalized to buffer only columns and NSC13755 positive controls and negative control DMSO treated wells.
Further: nearly all actives have a fitted effect of over 55% in size.
Potency means the concentration at half of the fitted maximal effect.

`CC[N+](C)(CC)CCC[n+]1c(-c2ccccc2)c2cc(N)ccc2c2ccc(N)cc21` was tested. Which Potency did it give?
Its Potency is 2.12 µM (active).

With `C=CCOC(=O)c1ccccc1C(=O)OCC=C` as the molecule, how does the Potency read?
The Potency was “inactive”.

For `CC(C)CC(C)Nc1ccc(Nc2ccccc2)cc1` (stereo not given), which Potency is on record?
Its Potency is “inactive”.

`NCCCCC(N)C(=O)O` (stereo not given) was tested. Which Potency did it give?
Its Potency is “inactive”.

How did the Potency turn out when `ClC(Cl)=C(Cl)C(Cl)=C(Cl)Cl` was run?
The Potency was “inactive”.

`CC(=O)c1ccc(-c2ccc(Cn3c(C)nc4cc(N)c(C)nc43)cc2)cc1` was tested. Which Potency did it give?
The Potency was “inactive”.

Which Potency does the source give for `O=c1cc(-c2ccc(O)cc2)oc2c([C@@H]3O[C@H](CO)[C@@H](O)[C@H](O)[C@H]3O)c(O)cc(O)c12` here?
The Potency was 8.91 µM (active).

For `N#Cc1cc(Br)c(O)c(Br)c1`, which Potency is on record?
Its Potency is “inactive”.

How did the Potency turn out when `CC(=O)[O][Sn]([c]1ccccc1)([c]1ccccc1)[c]1ccccc1` was run?
The Potency was “inactive”.

How did the Potency turn out when `Cc1c(C(=O)O)cccc1-n1c(C)cc(/C=C2\C(=O)NC(=O)N(c3ccc4c(c3)OCO4)C2=O)c1C` was run?
The Potency was 14.1 µM (active).

Which Potency does the source give for `CC(C)(c1ccccc1)c1ccc(O)cc1` here?
The Potency was “inactive”.

For `CC(C)COC(=O)n1c(=O)oc2ccc(S(=O)(=O)N3CCCCC3)cc21`, which Potency is on record?
Its Potency is “inactive”.

How did the Potency turn out when `CC(C)Nc1nc(Cl)nc(NC(C)C)n1` was run?
Its Potency is “inactive and 22.4 µM (active)”.

With `CC(Cl)Cl` as the molecule, how does the Potency read?
The Potency was “inactive”.

For `C[C@]12CC[C@@H]3C(=CCc4cc(O)ccc43)[C@@H]1CCC2=O`, which Potency is on record?
The Potency was “inactive”.

For `CN(C)C1C(=O)C(C(N)=O)=C(O)[C@@]2(O)C(=O)C3=C(O)c4c(O)cccc4[C@@](C)(O)C3C[C@@H]12` (stereo not given in full), which Potency is on record?
Its Potency is “inactive”.

For `N#CCCCl`, which Potency is on record?
Its Potency is “inactive”.

How did the Potency turn out when `CCCCCCCCCCCCN=C(N)N` was run?
Its Potency is “inactive”.

With `C[C@H]1C/C=C/[C@@H]2[C@@H]3O[C@]3(C)[C@@H](C)[C@H]3[C@H](Cc4ccccc4)NC(=O)[C@]32OC(=O)O/C=C/[C@](C)(O)C1=O` as the molecule, how does the Potency read?
The Potency was “inactive”.

`Cc1nc(SCC(=O)NC2CCCC2)[nH]c(=O)c1C` was tested. Which activity change, negative = inhibition did it give?
The activity change, negative = inhibition was 63.8% [at 12.4 µM] (inactive).

Which Potency does the source give for `CC(C)(C)C(O)(CCc1ccc(Cl)cc1)Cn1cncn1` (stereo not given) here?
Its Potency is “inactive”.

How did the Potency turn out when `CCC12CCN(CCc3ccccc3)CC1Oc1c(O)cccc12` (stereo not given) was run?
Its Potency is “inactive”.

Which Potency does the source give for `Clc1ccccc1` here?
Its Potency is “inactive”.

How did the Potency turn out when `C=CC#N` was run?
Its Potency is “inactive”.

`O=C(OCC1O[C@@H](OC(=O)c2cc(O)c(O)c(O)c2)[C@@H](OC(=O)c2cc(O)c(O)c(O)c2)[C@@H](OC(=O)c2cc(O)c(O)c(O)c2)[C@@H]1OC(=O)c1cc(O)c(O)c(O)c1)c1cc(O)c(O)c(O)c1` (stereo not given in full) was tested. Which Potency did it give?
The Potency was 0.0112 µM (active).

For `Cc1ccnc(-n2c(C)cc(/C=C3\C(=O)NC(=S)N(C)C3=O)c2C)c1`, which Potency is on record?
Its Potency is “inactive”.

Which Potency does the source give for `CC(CCn1cccn1)NC(=O)CCc1nnc(CCc2ccccc2)o1` (stereo not given) here?
The Potency was “inactive”.

Which Potency does the source give for `ClCCBr` here?
The Potency was “inactive”.

Which Potency does the source give for `Cc1cc(-c2n[nH]c(=S)n2-c2ccc(C)c(C)c2)no1` here?
Its Potency is “inactive”.

`COc1ccc(N2C(=O)/C(=C/c3ccco3)C(=O)NC2=S)cc1` was tested. Which Potency did it give?
The Potency was 0.67 µM (active).

How did the Potency turn out when `CCN(CC)c1nc(C)cc(OP(=S)(OC)OC)n1` was run?
The Potency was “inactive”.

Which Potency does the source give for `CCOc1cc(N2CCOCC2)c(OCC)cc1NC(=O)C1=NN(c2cccc(C)c2)C(=O)CC1` here?
Its Potency is “inactive”.

Which Potency does the source give for `CCCCC#N` here?
The Potency was “inactive”.

Which Potency does the source give for `N#CC(C#N)=Cc1cc(O)c(O)c([N+](=O)[O-])c1` here?
The Potency was 5.62 µM (active).

Which Potency does the source give for `CCc1ccc(C2C(C#N)=C(N)Oc3n[nH]c(CC(=O)OC)c32)cc1` (stereo not given) here?
Its Potency is “inactive”.
